Only some compounds are listed: those with a hit (about 2.5% of all), similar ones and a draw of the others.
Cruzain noTriton: inhibitors of Trypanosoma cruzi cruzain without detergent; purified cruzain, Z-FR-AMC fluorescence, no detergent; AID 1476; Potency, µM, most hits filed as inhibitors; actives 2.3% (n = 200,000); P25779; note: nearly all actives have a fitted effect of over 40% in size
Target sequence (P25779 123-467 limits assumed): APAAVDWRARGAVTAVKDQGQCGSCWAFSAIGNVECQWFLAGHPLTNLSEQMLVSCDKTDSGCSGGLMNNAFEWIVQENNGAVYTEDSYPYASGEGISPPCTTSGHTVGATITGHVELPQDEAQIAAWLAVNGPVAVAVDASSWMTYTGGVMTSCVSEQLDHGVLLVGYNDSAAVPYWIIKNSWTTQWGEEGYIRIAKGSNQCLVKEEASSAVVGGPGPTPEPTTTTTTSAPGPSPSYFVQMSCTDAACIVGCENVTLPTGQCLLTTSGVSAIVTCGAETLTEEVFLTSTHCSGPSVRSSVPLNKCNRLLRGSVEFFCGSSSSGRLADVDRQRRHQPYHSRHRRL
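Purified cruzain at 1.5 nM, pre-incubated 15 min with compound at room temperature in 100 mM sodium acetate pH 5.5, 5 mM DTT, 0.00005% Triton X-100. Reaction started with 2 uM Z-FR-AMC; AMC fluorescence increase over 60 s gives rate.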
Cruzain Triton: cruzain (T. cruzi) inhibition with detergent; actives 0.43% (n = 200,000); Potency, µM, usual class: inhibitors; P25779; AID 1478; purified cruzain, Z-FR-AMC fluorescence, 0.01% Triton; note: nearly all actives have a fitted effect of over 40% in size
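Sodium acetate buffer (100 mM, pH 5.5) containing 5 mM DTT and 0.01% Triton X-100 hosted 1.5 nM cruzain and test compound for 15 min at room temperature. Cleavage of 2 uM Z-FR-AMC was then tracked by fluorescence.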
A number is an active result. Calls come from the whole dose curve; as a rule, active = well fitted curve in the direction sought with a large enough effect; inconclusive = small, poorly fitted or top-dose-only effect, or another doubt; inactive = no such curve, though single readings can be large; an effect the other way counts as inactive or inconclusive.

What do the screens show for `Cc1c2cnn(CC(=O)N3CCN(c4ccc(F)cc4)CC3)c(=O)c2c(C)n1Cc1ccccc1F`?
Cruzain noTriton: inactive; Cruzain Triton: inactive

Results for COc1ccc(CN(Cc2ccco2)c2cnc(S(C)(=O)=O)nc2C(=O)Nc2ccc(C)c(Cl)c2)cc1 ?
Cruzain noTriton: 7.9µM; Cruzain Triton: inactive

Results for Cc1ccccc1-c1ccc(Nc2ccc(N3CCOCC3)cc2)nn1 ?
Cruzain noTriton: 25µM; Cruzain Triton: inactive

What do the screens show for `CC1(c2ccccc2)CC(C)(C)N2C(=O)/C(=C3\SC(=S)NC3=O)c3cccc1c32` (configuration not stated)?
Cruzain noTriton: 7.94µM; Cruzain Triton: inactive

How did CN(Cc1c(O)ccc2c1oc(=O)c1ccccc12)C1CCCCC1 do in these assays?
Cruzain noTriton: inactive; Cruzain Triton: inactive

Results for Cc1ccc(-c2noc(-c3ccc(NCc4cccnc4)c([N+](=O)[O-])c3)n2)cc1 ?
Cruzain noTriton: inactive; Cruzain Triton: inactive

How did O=C(Nc1ccc(-c2nc3ccccc3s2)c(O)c1)C1=COCCO1 do in these assays?
Cruzain noTriton: inconclusive; Cruzain Triton: 16µM

What do the screens show for `Cc1ccc(O)c(C2=Nc3ccccc3N=C(c3ccco3)C2)c1`?
Cruzain noTriton: inactive; Cruzain Triton: inactive

How did CCCOc1ccc(-c2nc(C#N)c(N3CCc4ccccc4C3)o2)cc1 do in these assays?
Cruzain noTriton: inactive; Cruzain Triton: 25.1µM

What do the screens show for `Cc1ccc(S(=O)(=O)/N=C2/C=C(Sc3ncn[nH]3)C(=O)c3ccccc32)cc1`?
Cruzain noTriton: inconclusive; Cruzain Triton: inactive

Results for COc1ccc(C(=O)NCc2ccc3c(c2)CCN3C(=O)c2ccc(F)cc2)cc1 ?
Cruzain noTriton: inactive; Cruzain Triton: inactive

What do the screens show for `O=C(Nc1ccc2c(c1)OCO2)C1CCN(S(=O)(=O)c2cccs2)CC1`?
Cruzain noTriton: inconclusive; Cruzain Triton: inactive

Results for CCOC(=O)c1oc2ccccc2c1NC(=O)COc1ccc(F)cc1 ?
Cruzain noTriton: 13µM; Cruzain Triton: inactive

What do the screens show for `COc1ccc(/C=C/c2nnc(NC(=O)CSc3ccc(Cl)cc3)s2)cc1`?
Cruzain noTriton: 10µM; Cruzain Triton: inactive

What do the screens show for `COc1ccc(C(=O)NCC(c2ccc(N(C)C)cc2)N2CCc3ccccc32)cc1OC` (configuration not stated)?
Cruzain noTriton: inconclusive; Cruzain Triton: inactive

How did O=C(Nc1ccc(-c2nc3cc(NC(=O)c4ccccc4F)ccc3o2)cc1)c1ccccc1F do in these assays?
Cruzain noTriton: inactive; Cruzain Triton: inactive

What do the screens show for `CCc1ccc(NC(=O)C2CCN(S(=O)(=O)c3c(C)noc3/C=C\c3ccc(OC)cc3)CC2)cc1`?
Cruzain noTriton: inactive; Cruzain Triton: inactive

What do the screens show for `CC1CCCCN1C(=O)c1ccc2c(c1)N(Cc1ccc(Cl)cc1)C(=O)c1ccccc1S2=O` (configuration not stated)?
Cruzain noTriton: inactive; Cruzain Triton: inactive

What do the screens show for `Cc1ccc2[nH]c(=O)c(CN(C(=O)c3cccc(Cl)c3)C(C)(C)C)cc2c1`?
Cruzain noTriton: inactive; Cruzain Triton: inactive

How did N#Cc1ccc(CSc2nnc(NC(=O)C3CCCO3)s2)cc1 (configuration not stated) do in these assays?
Cruzain noTriton: inactive; Cruzain Triton: inactive

What do the screens show for `C=C(C)Cn1c(SCC(=O)N/N=C/c2c(O)ccc3ccccc23)nc2ccccc2c1=O`?
Cruzain noTriton: 16µM; Cruzain Triton: inactive

What do the screens show for `CSc1ccc(C2c3[nH]c4ccccc4c3CCN2C(=O)CCC2CCCC2)cc1` (configuration not stated)?
Cruzain noTriton: 10µM; Cruzain Triton: inactive

How did CCc1ccc(Cc2cnc(NC(=O)c3ccc4c(c3)CC(c3ccccc3)OC4=O)s2)cc1 (configuration not stated) do in these assays?
Cruzain noTriton: inconclusive; Cruzain Triton: inactive

Results for N#Cc1c(-c2cccnc2)c2c([nH]c1=S)CCCC2 ?
Cruzain noTriton: inactive; Cruzain Triton: inactive

Results for CC(C)(C)c1ccc(-c2nc(SCCCOc3ccccc3)n3[nH]c(=O)cc3n2)cc1 ?
Cruzain noTriton: 13µM; Cruzain Triton: inactive

Results for CCn1nc(C)c2c(-c3ccccc3)cc(=O)n(C(C)C(=O)NCc3ccccc3OC)c21 (configuration not stated) ?
Cruzain noTriton: inactive; Cruzain Triton: inactive

How did O=C1OCCN1C(=O)[C@H]1[C@H](c2ccc([N+](=O)[O-])cc2)C(c2cccc(Cl)c2)=NN1c1ccc(Br)cc1 do in these assays?
Cruzain noTriton: 3.5µM; Cruzain Triton: inactive

Results for COc1ccc(-c2noc(-c3ccc(NC4CCCCC4)c([N+](=O)[O-])c3)n2)cc1OC ?
Cruzain noTriton: inactive; Cruzain Triton: inactive

What do the screens show for `Cc1cc(C=O)c(C)n1-c1sc2c(c1C(=O)O)CCCC2`?
Cruzain noTriton: inactive; Cruzain Triton: inactive

How did COc1cccc(NC(=O)Cn2c(=O)n(Cc3ccc4c(c3)OCO4)c(=O)c3oc4ccccc4c32)c1 do in these assays?
Cruzain noTriton: inconclusive; Cruzain Triton: inactive

What do the screens show for `O=C(C1COc2ccccc2O1)N1CCN(c2nc3c(F)cccc3s2)CC1` (configuration not stated)?
Cruzain noTriton: inactive; Cruzain Triton: inactive

What do the screens show for `CCOC(=O)c1cnc2cc(-c3ccc(Cl)cc3)nn2c1-c1ccccc1`?
Cruzain noTriton: inactive; Cruzain Triton: inactive

Results for CCCC(=O)NC(=S)Nc1ccccc1C(F)(F)F ?
Cruzain noTriton: inactive; Cruzain Triton: inactive

How did CCc1ccccc1N1CC(c2nc3ccccc3n2Cc2cccc(C)c2)CC1=O (configuration not stated) do in these assays?
Cruzain noTriton: inconclusive; Cruzain Triton: inactive

Results for CCc1ccc(CNC(=O)c2cnc3sc(N4CCOCC4)nn3c2=O)cc1 ?
Cruzain noTriton: inactive; Cruzain Triton: inactive

What do the screens show for `COc1ccc(Nc2oc(COc3ccc(OC)cc3)nc2C#N)cc1`?
Cruzain noTriton: inactive; Cruzain Triton: inactive

Results for COc1cccc(-c2ccc3c(N)c(C(=O)c4ccc(Cl)cc4)sc3n2)c1 ?
Cruzain noTriton: 7.94µM; Cruzain Triton: inactive

What do the screens show for `CCOc1ccc(NC(=O)c2cc(S(=O)(=O)N3CCc4ccccc43)ccc2F)cc1`?
Cruzain noTriton: inactive; Cruzain Triton: inactive

Results for Cc1c(Cl)ccc2sc(NC(=O)CN3C(=O)c4ccccc4C3=O)nc12 ?
Cruzain noTriton: 10µM; Cruzain Triton: inactive

What do the screens show for `Cc1ccccc1NC(=O)Cc1nnc(SCC(=O)c2ccc(Br)cc2)n1C`?
Cruzain noTriton: inactive; Cruzain Triton: inactive

What do the screens show for `Cc1ccccc1CCNC(=O)c1ccc2c(c1)c(C)c(C)n2C`?
Cruzain noTriton: inconclusive; Cruzain Triton: inactive

Results for COc1cc(Cl)c(C)cc1NC(=O)Cn1c(C)c2cnn(-c3ccccc3)c(=O)c2c1C ?
Cruzain noTriton: inactive; Cruzain Triton: inactive

Results for O=C(Cc1ccc(S(=O)(=O)N2CCCC2)s1)Nc1nc2c(s1)CCCC2 ?
Cruzain noTriton: 20µM; Cruzain Triton: inactive

Results for O=C(NC(=S)NNS(=O)(=O)c1ccccc1)c1ccc([N+](=O)[O-])cc1 ?
Cruzain noTriton: 10µM; Cruzain Triton: inconclusive

Results for Cc1cc(/C=N\NC(=O)CC(=O)NC2CCCCC2)c(C)n1-c1ccc(Cl)c(Cl)c1 ?
Cruzain noTriton: inactive; Cruzain Triton: inactive

What do the screens show for `C=CCOC(=O)/C(=C\C=C\c1ccccc1)NC(=O)c1ccccc1`?
Cruzain noTriton: inconclusive; Cruzain Triton: 14µM

How did CN(C(=O)Cn1cnc2onc(-c3ccc(F)cc3)c2c1=O)c1ccccc1Cl do in these assays?
Cruzain noTriton: inactive; Cruzain Triton: inactive

Results for C=CCn1c(O)c(N=NC(=O)OC(C)(C)C)c2ccccc21 ?
Cruzain noTriton: inactive; Cruzain Triton: inactive

How did COc1ccc2c(c1)CCc1c(C(=O)Nc3c(C)nn(Cc4ccc(Cl)cc4)c3C)noc1-2 do in these assays?
Cruzain noTriton: inactive; Cruzain Triton: inactive

What do the screens show for `COc1ccc(CN=Cc2[nH]c3ccc(Br)c(Cl)c3c2O)cc1`?
Cruzain noTriton: 25µM; Cruzain Triton: inactive

How did O=C(Nc1ccc(Cl)cc1)c1cc2c(-c3ccccc3)nn(-c3ccccc3)c2s1 do in these assays?
Cruzain noTriton: inactive; Cruzain Triton: inactive

How did CN(C)Cc1c(O)ccc2c3c(c(=O)oc12)CCCCC3 do in these assays?
Cruzain noTriton: inconclusive; Cruzain Triton: 22µM

Screening results as filed in PubChem BioAssay.
